# Data published in PubChem BioAssay AID488841 (Sanford-Burnham Center for Chemical Genomics, 2010).
# The whole screen tested about 1,400 compounds, of which about 380 (27%) were called active.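 The calls were made as follows: active = mean inhibition above 50% across duplicate retests at 10 µM; inactive = the rest.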 This is one part of the list.
# Experiment: yeast NALP1 reporter signal suppression – S. cerevisiae, luminescence, single concentration, NALP1 inhibitor project, confirmation (AID 488841);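 also: plate controls were DMSO in galactose medium for no effect and cells in plain SD medium for full effect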
# Settings: S. cerevisiae NALP1/ASC/Caspase-1 reporter, beta-gal luminescence; at 10 µM; stronger effect = higher value
row,SMILES,inhibition
1,Cc1cc(C)cc(N2C(=O)CC(Sc3ncn[nH]3)C2=O)c1 (stereo unspecified),62.3% (active)
2,Cn1cc(S(=O)(=O)N2CCN(c3cccc(C(F)(F)F)c3)CC2)c(=O)n(C)c1=O,7.85% (inactive)
3,COC(=O)c1ccc(/C=C(\C#N)C(=O)NC(C)c2ccccc2)cc1 (stereo unspecified),23.2% (inactive)
4,O=C(N/N=C/c1ccncc1)c1cc2ccccc2o1,47.5% (inactive)
5,CCOC(=O)N/N=C/c1ccc(N(CC)CC)cc1O,52.4% (active)
6,COC(=O)c1sccc1N/N=C(\C)c1ccc(F)c(Cl)c1,22.3% (inactive)
7,O=C(COC(=O)Cc1c(F)cccc1Cl)NCCC1=CCCCC1,37.5% (inactive)
8,CC1CCCCC1NC(=O)/C(C#N)=C/c1ccccc1F (stereo unspecified),39.8% (inactive)
9,COc1ccc(NC(=O)c2sc(N3CCOCC3)nc2-c2ccccc2)c(OC)c1,48.4% (inactive)
10,CN1C/C(=C/c2ccncc2)C(=O)/C(=C/c2ccncc2)C1,13.2% (inactive)
11,CN(C#N)c1nc(Cl)nc(Nc2cccc(Cl)c2)n1,23.4% (inactive)
12,C(=C\c1nc(N2CCCCCC2)c2ccccc2n1)/c1ccccc1,70.2% (active)
13,C=C1SC(Nc2c(C)cccc2C)=NC12CCCCC2,29.4% (inactive)
14,Cc1ccc(OCc2nc(-c3ccc(Cl)cc3)n[nH]2)cc1,66.9% (active)
15,Brc1ccc2c(c1)OCCOCCOc1cc(Br)ccc1OCCOCCOCCO2,59.6% (active)
16,Cc1ncc(S(=O)(=O)c2ccccc2)c(-c2ccccc2Cl)n1,10.2% (inactive)
17,Cc1ccc(C(=O)c2no[n+]([O-])c2C(=O)c2ccc(C)cc2)cc1,58.2% (active)
18,O=C1C=CC(=O)N1c1ccc(OC(F)F)cc1,59.8% (active)
19,O=C(C[n+]1ccc(C(=O)N/N=C/c2ccc(OCc3ccccc3)cc2)cc1)c1ccccc1,58.6% (active)
20,C#CCOc1c(Br)cc(/C=N/O)cc1OCC,-19.1% (inactive)
21,COc1cc(Br)cc(C=Nc2cccc(C(F)(F)F)c2)c1O,11.4% (inactive)
22,CSc1nnc(-c2cc3c(s2)-c2ccccc2CC3)o1,56.6% (active)

row,SMILES,inhibition
1,Cc1ccc(C(=O)Oc2ccc3c(c2)ncn3C)cc1,47.5% (inactive)
2,CCCCCCNc1nc(NCc2ccco2)nc(OCC)n1,52.5% (active)
3,O=C(c1ccccc1)c1c2c(cc3sc4ccccc4[n+]13)-c1cccc3cccc-2c13,35.5% (inactive)
4,CCOC(=O)c1c(C)[nH]c(C)c1C(=O)COC(=O)c1cc2ccccc2cc1O,37.1% (inactive)
5,COc1ccc(/C=C(/C(=O)c2cccs2)N2C=CC=CC2=C(C#N)C#N)cc1,38.4% (inactive)
6,Cc1cc(C)cc(Cn2ncc(Cl)c(Cl)c2=O)c1,60.6% (active)
7,c1ccc(Nc2ccccn2)cc1,27.3% (inactive)
8,CC1CCN(CCOc2cccc(Br)c2)CC1,36% (inactive)
9,CCCN(CCC)C(=O)Cn1c(=O)n(CCCCC(=O)NCc2ccco2)c(=O)c2ccccc21,29.8% (inactive)
10,COc1ccc(Nc2ncccc2C(=O)NCc2ccccc2)cc1,46.5% (inactive)
11,CCOc1cc(C(=O)OCC(=O)Nc2ncc(Cl)c(C)c2Cl)ccc1OCC(=O)N1CCOCC1,27.4% (inactive)
12,Cc1ccc(C(=O)c2c(NC(=O)c3ccncc3)sc3c2CCCC3)cc1,51% (active)
13,Cc1cccc(N/C=C/C(=C(C#N)C#N)N(C)C)c1,30.9% (inactive)
14,Cc1cc(Cl)c(OCCOCCN2CCC(C)CC2)c(Br)c1,44.9% (inactive)
15,COc1cc(/C=N/n2cnnc2)ccc1OCc1ccc(C)cc1,50.9% (active)
16,COc1ccc(S(=O)(=O)N(CC(=O)N2CCOCC2)Cc2ccccc2)cc1C,22.4% (inactive)
17,Cc1ccc(-c2csc3ncnc(Oc4cccc5ccc(C)nc45)c23)cc1,19.6% (inactive)
18,NC(=O)/C=C\C(=O)Nc1cccc(C(F)(F)F)c1,71.8% (active)
19,Cc1cccc(C)c1OCCNC(=O)CCC(=O)c1ccccc1,33.9% (inactive)
20,O=C1c2ccsc2SCCN1Cc1c(Cl)cccc1Cl,53.7% (active)
21,Cc1ccsc1/C=N/NC(=O)c1ccco1,38.9% (inactive)
22,C=CCc1cccc(/C=N/c2nc3ccccc3n2CC)c1O,15.8% (inactive)

row,SMILES,inhibition
1,CCOC(=O)Nc1ccc2c(C)cc(=O)oc2c1,41.3% (inactive)
2,O=C(CSC1=NS(=O)(=O)c2ccccc21)Nc1ccccc1,37% (inactive)
3,Cc1noc(C)c1S(=O)(=O)N1CCC(C(=O)N2CCC(N3CCCCC3)CC2)CC1,22.1% (inactive)
4,CCOC(=O)C1=C(O)c2ccccc2C(=O)/C1=C\c1ccc(C)cc1,30.2% (inactive)
5,COC(=O)c1ccccc1NC(=O)N1CCN(C/C=C/c2ccccc2)CC1,39.6% (inactive)
6,O=[N+]([O-])c1ccc(NC(=S)NCCc2ccc(F)cc2)cc1,85.5% (active)
7,O=C(c1ccc(Cl)c([N+](=O)[O-])c1)N(c1ccccn1)c1ccccn1,24.1% (inactive)
8,COc1ccc2c(c1)C1=NN(/C(C)=C/C(C)=O)C(c3ccc(F)cc3)C1CC2 (stereo unspecified),42.4% (inactive)
9,COc1ccc(Cl)cc1C(=O)O/N=C(\N)c1ccc(Cl)cc1,35.3% (inactive)
10,COc1ccccc1/C=N\N=C(\N)c1ccccn1,43.3% (inactive)
11,Cn1nc(NC(=O)C(C)(C)C)c2c(F)cccc21,8.45% (inactive)
12,CCn1nccc1C(=O)Nc1ccc(Cl)cn1,35.4% (inactive)
13,Nc1nc(-c2ccc(Oc3ccccc3)cc2)cs1,98.5% (active)
14,COc1ccc(C2NCCc3c2[nH]c2ccccc32)cc1CSc1nc2ccccc2s1 (stereo unspecified),45.4% (inactive)
15,C=CCNc1oc(COc2ccc(C)cc2)nc1C#N,47.8% (inactive)
16,Cc1ccc2oc(-c3ccc(NC(=O)c4cccnc4)cc3)nc2c1,44.6% (inactive)
17,CCOC(=O)c1c(NC2OC(=O)c3c2ccc(OC)c3OC)sc(C(=O)OC(C)(C)C)c1C (stereo unspecified),57.5% (active)
18,CC(C)C(C(=O)O)N1C(=O)/C(=C/c2cccn2C)SC1=S (stereo unspecified),42.4% (inactive)
19,Cc1cccc(Cn2c(C(C)(C)C)cc3cccnc32)c1,26% (inactive)
20,CN1CCN(C(=S)Nc2ccc(Cl)c(Cl)c2)CC1,24.9% (inactive)
21,C1=CC2CC1CC2CN1CCN(Cc2ccccc2)CC1 (stereo unspecified),46.4% (inactive)
22,CCn1c(C(=O)N2CCc3ccccc3C2)cc2oc3ccccc3c21,32.4% (inactive)
